Active and inactive are the calls of the source. Unless noted, how the calls were made is not given here.
Experiments:
[1] = resazurin metabolic signal in HepG2 cells – cell-based, resazurin fluorescence, 24 h, PK04 Diversity Set, profiling panel (AID 1172); conditions: HepG2 viability, higher = more signal
[2] = budding yeast growth changes without added modifier – OD600, strain BY4716, 24 h, basal condition, primary screen (AID 1173); conditions: S. cerevisiae BY4716 growth, OD600, 24 h; higher = more signal, called active from +8 up or from −8 down
[3] = viability profiling in MM1S myeloma cells – cell-based, resazurin fluorescence, basal, 24 h, PK04 Diversity Set, profiling panel (AID 1174); conditions: higher = more signal, called active from +8 up or from −8 down;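 further: MM1S multiple myeloma cell line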
[4] = molecular target: Dihydroorotate dehydrogenase (quinone), mitochondrial (Plasmodium falciparum (isolate 3D7)) (UniProt Q08210); test: inhibition of P. falciparum DHODH – biochemical, C-terminal His tag, absorbance 600 nm, primary screen (AID 1175); conditions: PfDHODH enzyme, DCIP absorbance 600 nm; higher = more signal, called active from +8 up or from −8 down;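 further: recombinant parasite enzyme with a five histidine tag at its C terminus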
Sequence of Dihydroorotate dehydrogenase (quinone), mitochondrial (Plasmodium falciparum (isolate 3D7)) (Q08210 whole entry, looked up): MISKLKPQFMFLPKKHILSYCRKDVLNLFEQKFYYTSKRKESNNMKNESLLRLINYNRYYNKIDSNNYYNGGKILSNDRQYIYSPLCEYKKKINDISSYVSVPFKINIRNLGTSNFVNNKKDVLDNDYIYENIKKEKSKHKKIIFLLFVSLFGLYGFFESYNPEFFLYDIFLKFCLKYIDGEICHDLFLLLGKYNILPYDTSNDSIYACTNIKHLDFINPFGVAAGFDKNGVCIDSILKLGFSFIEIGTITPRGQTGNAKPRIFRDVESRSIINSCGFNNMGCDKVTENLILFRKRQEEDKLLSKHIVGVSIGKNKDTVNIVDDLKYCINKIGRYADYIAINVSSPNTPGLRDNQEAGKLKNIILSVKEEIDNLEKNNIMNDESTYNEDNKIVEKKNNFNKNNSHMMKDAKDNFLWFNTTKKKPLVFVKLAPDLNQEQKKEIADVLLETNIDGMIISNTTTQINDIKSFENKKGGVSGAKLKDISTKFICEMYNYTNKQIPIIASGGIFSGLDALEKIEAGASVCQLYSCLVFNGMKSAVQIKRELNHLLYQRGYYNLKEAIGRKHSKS

[5] = inhibition of PAO1 biofilm formation – strain PAO1, LB-PBS medium, absorbance 600 nm, primary screen (AID 1176); conditions: P. aeruginosa PAO1 growth/biofilm, A600, 12 h; higher = more signal
[6] = growth modulation of vineyard yeast isolate – strain RM11-1a, OD600, basal, 24 h, primary screen (AID 1177);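 further: cultures grown under basal conditions with no added stressor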; conditions: S. cerevisiae RM11-1a growth, OD600, 24 h; higher = more signal, called active from +8 up or from −8 down
[7] = growth of efflux-deficient E. coli DRC39 – strain DRC39, OD650, 24 h, E. coli filamentation inducers, primary screen (AID 1178);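 further: growth measured as culture turbidity by optical density at 650 nm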; conditions: E. coli DRC39 acrAB, higher = more signal, called active from +8 up or from −8 down
[8] = growth of efflux-deficient E. coli DRC39 – strain DRC39, OD650, 48 h, E. coli filamentation inducers, primary screen (AID 1179);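 further: screen aims at cell division blockers that make cells filament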; conditions: E. coli DRC39 delta-acrAB growth, higher = more signal, called active from +8 up or from −8 down
[9] = viability profiling in RPMI8226 myeloma cells – cell-based, resazurin fluorescence, basal, 24 h, PK04 Diversity Set, profiling panel (AID 1180); conditions: higher = more signal;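 further: RPMI8826 multiple myeloma cell line at 5000 cells per well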
[10] = molecular target: E3 ubiquitin-protein ligase XIAP (Homo sapiens) (UniProt P98170); test: small molecules binding XIAP protein – biophysical, small-molecule microarray, fluorescence 635 nm, primary screen (AID 1181); conditions: higher = more signal;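 further: score merges 667 nm emission and signal to noise over triplicate slides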
Sequence of E3 ubiquitin-protein ligase XIAP (Homo sapiens) (P98170 whole entry, looked up, the tested form may be a part): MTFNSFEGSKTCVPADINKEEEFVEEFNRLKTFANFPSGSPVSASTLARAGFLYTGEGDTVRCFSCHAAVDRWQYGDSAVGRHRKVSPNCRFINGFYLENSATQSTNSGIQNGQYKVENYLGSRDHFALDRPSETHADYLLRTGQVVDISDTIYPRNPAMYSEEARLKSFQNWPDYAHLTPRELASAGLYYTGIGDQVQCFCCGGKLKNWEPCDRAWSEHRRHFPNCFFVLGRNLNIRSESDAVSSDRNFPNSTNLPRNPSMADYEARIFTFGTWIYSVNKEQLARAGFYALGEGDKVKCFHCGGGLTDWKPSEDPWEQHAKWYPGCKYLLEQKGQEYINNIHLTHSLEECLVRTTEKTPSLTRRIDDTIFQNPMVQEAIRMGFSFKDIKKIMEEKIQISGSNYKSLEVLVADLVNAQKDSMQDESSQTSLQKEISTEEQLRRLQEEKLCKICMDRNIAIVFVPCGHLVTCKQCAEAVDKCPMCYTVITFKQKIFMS

[11] = test system: XIP peptide (Xip251-270) binding; test: XIP fragment 251-270 binding compounds – biochemical, small-molecule microarray, fluorescence 635/667 nm, 0.1 µg/mL protein, primary screen (AID 1182); conditions: fluorescent protein binding, 635 nm, higher = more signal, called active from +8 up or from −8 down
[12] = test system: XIP peptide (Xip251-270); test: compounds binding XIP fragment 251-270 – biochemical, small-molecule microarray, fluorescence 635/667 nm, 0.5 µg/mL protein, primary screen (AID 1183); conditions: fluorescence 635 nm, higher = more signal
[13] = blood-stage malaria parasite viability loss – strain 3D7, DAPI fluorescence, 100 nL, primary screen (AID 1184);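 further: parasites grown inside human red blood cells in medium with human serum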; conditions: P. falciparum 3D7 growth, 3 d, higher = more signal
[14] = molecular target: Homeobox protein Hox-A13 (Mus musculus) (UniProt Q62424); test: disruptors of Hoxa13 oligonucleotide interaction – biochemical, fluorescence polarization, labeled oligonucleotide, primary screen (AID 1185); conditions: Hoxa13:DNA binding, 15 min, higher = more signal, called active from +8 up or from −8 down
Sequence of Homeobox protein Hox-A13 (Mus musculus) (Q62424 whole entry, looked up): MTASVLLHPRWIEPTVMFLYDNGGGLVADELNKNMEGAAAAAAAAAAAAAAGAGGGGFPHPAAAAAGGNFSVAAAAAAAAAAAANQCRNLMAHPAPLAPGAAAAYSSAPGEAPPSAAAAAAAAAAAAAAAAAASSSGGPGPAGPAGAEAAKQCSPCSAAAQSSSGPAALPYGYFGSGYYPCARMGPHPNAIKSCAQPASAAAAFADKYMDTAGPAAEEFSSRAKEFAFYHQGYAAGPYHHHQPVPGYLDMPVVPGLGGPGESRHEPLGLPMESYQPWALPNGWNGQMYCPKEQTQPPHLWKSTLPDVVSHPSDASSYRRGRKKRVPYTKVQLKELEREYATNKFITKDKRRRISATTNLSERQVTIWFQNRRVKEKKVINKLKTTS

[15] = blockers of DNA damage checkpoint Chk1 activation – imaging, HeLa, hydroxyurea, phospho-Chk1 antibody, percent positive cells, primary screen (AID 1186); conditions: hydroxyurea-induced phospho-Chk1 immunofluorescence imaging, higher = more signal
[16] = blockers of DNA damage checkpoint Chk1 activation – imaging, HeLa, hydroxyurea, phospho-Chk1 nuclear intensity, primary screen (AID 1187); conditions: hydroxyurea-induced phospho-Chk1 immunofluorescence imaging, higher = more signal

Structure (SMILES) | z-score [1] | z-score [2] | z-score [3] | composite z-score [4] | z-score [5] | z-score [6] | z-score [7] | z-score [8] | z-score [9] | composite z-score [10] | composite z-score [11] | composite z-score [12] | z-score [13] | z-score [14] | z-score [15] | z-score [16]
CC(=O)c1ccc(C(O)C2C=CC3C(=O)NC(=O)C3N2Nc2ccc(Cl)cc2Cl)cc1 (centres undefined) | -1.16 | -2.33 (inactive) | -1.35 (inactive) | 1.16 (inactive) | 0.835 (inactive) | 1.39 (inactive) | 0.385 (inactive) | -1.48 (inactive) | -1.8 | -0.0421 | 0.187 (inactive) | 0.02 | -0.677 | -5.84 (inactive) | 0.173 (inactive) | 0.588 (inactive)
COC(=O)c1ccc([C@H](NC(=O)c2ccccc2)[C@]2(C)C[C@H]2C2CCCCC2)cc1 | 0.38 | 1.28 (inactive) | 0.713 (inactive) | -0.256 (inactive) | 0.371 (inactive) | 0.832 (inactive) | -1 (inactive) | -0.768 (inactive) | 0.293 | -0.127 | -0.317 (inactive) | -0.199 | -0.631 | 3.23 (inactive) | -0.198 (inactive) | -0.123 (inactive)
[N-]=[N+]=NCc1ccccc1C[C@]1(C(=O)N2CCOCC2)N=C(c2ccc(OCCCO)cc2)O[C@H]1c1ccccc1CN=[N+]=[N-] | 0.133 | 1.06 (inactive) | -0.481 (inactive) | 1.21 (inactive) | 0.948 (inactive) | 2.39 (inactive) | 1.67 (inactive) | 0.93 (inactive) | -1.11 | 0.411 | 0.158 (inactive) | 0.733 | -2.28 | 0.116 (inactive) | -0.597 (inactive) | -0.736 (inactive)
N[C@@H](Cc1ccccc1)Cn1cc(C2(O)CCCCC2)nn1 | -0.384 | -0.125 (inactive) | -0.156 (inactive) | -0.0324 (inactive) | 0.0672 (inactive) | -0.507 (inactive) | -0.0019 (inactive) | -0.607 (inactive) | -0.785 | -0.0767 | -0.0563 (inactive) | 0.0069 | 0.493 | -3.59 (inactive) | 0.43 (inactive) | 0.426 (inactive)
COc1ccc(C#Cc2ccc3c(c2)[C@]2(C(=O)N3)[C@H](c3ccc(OCCO)cc3)N3[C@H](c4ccccc4)[C@H](c4ccccc4)OC(=O)[C@H]3[C@@H]2C(=O)O)cc1 | 1.24 | 1.85 (inactive) | -0.103 (inactive) | -12.9 (active) | 2.25 (inactive) | 1.73 (inactive) | 1.22 (inactive) | 0.0805 (inactive) | 0.149 | 0.158 | -0.436 (inactive) | 0.327 | -1.31 | -5.36 (inactive) | 0.36 (inactive) | 0.273 (inactive)
C=CCC(OC(C)=O)[C@@H]1[C@@H](N(Cc2ccc(-c3ccccc3)cc2)C(=O)c2ccc(C)cc2)c2cc(OCCCO)ccc2N1C(=O)c1ccc2ccccc2c1 (some centres undefined) | -0.643 | -0.766 (inactive) | 1.12 (inactive) | -1.55 (inactive) | -0.0877 (inactive) | -1.99 (inactive) | 0.406 (inactive) | 0.67 (inactive) | 1.36 | -0.0357 | -0.654 (inactive) | -0.354 | -1.26 | -0.819 (inactive) | -0.363 (inactive) | -0.221 (inactive)
CCC(CC)C(O)C1C=CC2C(=O)N(C)C(=O)C2N1N1CCCCC1 (centres undefined) | -0.735 | -0.0172 (inactive) | -1.21 (inactive) | -1.17 (inactive) | 0.571 (inactive) | -0.266 (inactive) | -0.652 (inactive) | -0.686 (inactive) | -1.12 | 0.167 | 0.865 (inactive) | 0.708 | 0.907 | -6.35 (inactive) | 0.687 (inactive) | 0.562 (inactive)
N#Cc1ccc(C(O)C2C=CC3C(=O)NC(=O)C3N2Nc2ccccn2)cc1 (centres undefined) | -1.62 | -0.055 (inactive) | -0.601 (inactive) | -0.127 (inactive) | 0.791 (inactive) | -1.57 (inactive) | 0.0007 (inactive) | 1.25 (inactive) | -0.353 | -0.0536 | -0.108 (inactive) | 0.669 | -0.557 | -1.11 (inactive) | -0.0275 (inactive) | 0.114 (inactive)
CC(C)C(=C=CC[C@@H](O)c1ccc(OCCO)cc1)CCO | 1 | -3.28 (inactive) | 1.21 (inactive) | -2.88 (inactive) | 0.13 (inactive) | -1.17 (inactive) | 1.61 (inactive) | 1.52 (inactive) | 1.52 | -0.0645 | 0.308 (inactive) | 0.222 | -2.09 | -2.38 (inactive) | -0.201 (inactive) | 1.37 (inactive)
CCCCC(=C=CC[C@@H](O)c1cccc(OCCO)c1)CCO | 0.695 | -1.26 (inactive) | -0.0452 (inactive) | -0.376 (inactive) | 0.424 (inactive) | 0.549 (inactive) | 1.14 (inactive) | 0.839 (inactive) | 1.37 | -0.0853 | -0.0509 (inactive) | 0.106 | -0.0161 | -2.25 (inactive) | -0.875 (inactive) | -0.341 (inactive)
CC(C)C[C@H]1NC(=O)[C@@H](C)NC(=O)[C@@]23C(=O)N[C@@H](Cc4ccccc4)C2[C@H](C)[C@@]2(C)O[C@H]2C3/C=C/C/C=C\CNC1=O (some centres undefined) | -0.328 | -0.808 (inactive) | 0.0814 (inactive) | -1 (inactive) | 0.531 (inactive) | -1.27 (inactive) | -0.46 (inactive) | 0.184 (inactive) | 0.184 | -0.102 | 1.06 (inactive) | 0.679 | 0.234 | -6.94 (inactive) | 0.255 (inactive) | 0.0218 (inactive)
CC(C)[Si](C#CCCCC#N)(O[C@H](c1ccccc1)c1cn([C@H](C)c2ccccc2)nn1)C(C)C | 0.592 | -1.06 (inactive) | 0.181 (inactive) | 0.31 (inactive) | 0.559 (inactive) | -0.802 (inactive) | -0.708 (inactive) | -0.482 (inactive) | 0.409 | 0.172 | -0.301 (inactive) | 0.415 | -0.133 | -0.445 (inactive) | -0.228 (inactive) | -0.174 (inactive)
C=CCN1C(=O)[C@]2(O[C@H](CCO)[C@@H]([Si](C)(C)c3ccc(OC)cc3)[C@@H]2C)c2ccccc21 | -2.84 | -5.08 (inactive) | -1.46 (inactive) | 0.0196 (inactive) | 0.225 (inactive) | 1.55 (inactive) | -0.377 (inactive) | -1.46 (inactive) | -2.74 | -0.144 | 0.0965 (inactive) | 0.193 | -2.31 | -6.69 (inactive) | -1.17 (inactive) | -1.58 (inactive)
CC(C)C[C@@H]1NC(=O)[C@@H]2C[C@H](C(=O)NCCCC[N+](C)(C)C)[C@H](c3ccc(O)cc3)N2C1=O | -0.965 | 0.166 (inactive) | -0.524 (inactive) | -31.3 (active) | 0.876 (inactive) | 0.0138 (inactive) | 0.382 (inactive) | 0.581 (inactive) | -0.866 | -0.128 | 1.03 (inactive) | 0.858 | -0.174 | -1.73 (inactive) | 0.757 (inactive) | 0.0766 (inactive)
C=CCC(OC(C)=O)[C@@H]1[C@@H](N(Cc2ccc(-c3ccccc3)cc2)C(=O)c2cccc3ccccc23)c2cc(OCCCO)ccc2N1C(=O)c1ccc2ccccc2c1 (some centres undefined) | -0.784 | -0.185 (inactive) | -0.967 (inactive) | -0.318 (inactive) | 0.48 (inactive) | -0.865 (inactive) | 0.144 (inactive) | -0.455 (inactive) | -1.3 | -0.0017 | 0.15 (inactive) | -0.0461 | -1.76 | -1.33 (inactive) | -0.293 (inactive) | -0.006 (inactive)
O=C1C2C=CC(C(O)c3cccs3)N(Nc3ccccc3)C2C(=O)N1c1ccccc1 (centres undefined) | -1.51 | -3.05 (inactive) | -0.334 (inactive) | -0.116 (inactive) | 1.06 (inactive) | -0.272 (inactive) | 0.0187 (inactive) | -0.952 (inactive) | -0.717 | 0.0537 | 0.308 (inactive) | 0.171 | -0.459 | -2.56 (inactive) | -0.719 (inactive) | -0.649 (inactive)
CCC[C@@H]1C=C(C(=O)OCC)[C@H](c2ccccc2)N1S(=O)(=O)c1ccc(C)cc1 | -0.197 | 1.53 (inactive) | -0.37 (inactive) | -0.0973 (inactive) | 0.0362 (inactive) | 1.84 (inactive) | -0.213 (inactive) | 0.0062 (inactive) | -1.89 | -0.0696 | 0.406 (inactive) | 0.681 | -2.11 | -0.624 (inactive) | 0.144 (inactive) | 0.0243 (inactive)
COCCOC(=O)N1C(=O)[C@@]2(c3cc(C#CCCO)ccc31)[C@H](c1ccc(O)cc1)N1[C@H](c3ccccc3)[C@H](c3ccccc3)OC(=O)[C@H]1[C@@H]2C(=O)N1CCc2cc(OC)c(OC)cc2C1 | 0.458 | 0.537 (inactive) | 0.202 (inactive) | -1.1 (inactive) | 0.318 (inactive) | 1.26 (inactive) | 0.886 (inactive) | 0.821 (inactive) | 1.26 | -0.0272 | 0.0404 (inactive) | 0.786 | -0.0976 | -1.97 (inactive) | -0.0202 (inactive) | 0.0613 (inactive)
COCC(=C=CC[C@@H](O)c1ccc(OCCO)cc1)C[C@@H](O)COCc1ccccc1 | 0.948 | -0.81 (inactive) | 0.891 (inactive) | -2.32 (inactive) | 0.801 (inactive) | -1.31 (inactive) | 0.789 (inactive) | 0.859 (inactive) | 0.804 | 0.24 | 0.705 (inactive) | 0.181 | -2.96 | -4.15 (inactive) | -0.252 (inactive) | 0.483 (inactive)
